Assay outcomes: PubChem, several laboratories
In the library only some 4.6% were active in any assay of this set; here they are far more common.
Mdm2 MdmX PPI – inhibitors of human Mdm2-MdmX association, primary screen, cell-based, luminescence, split luciferase, SaOS-2, uHTS. 330,000 compounds, 3% hits. SaOS-2 split-luciferase Mdm2/MdmX complementation. AID 485346, 2010. inhibition, % at 8 µM;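 active = inhibition of at least 50% at 8 µM in the primary screen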
ABHD5 PLIN5 PPI – ABHD5-PLIN5 interaction inhibitors, primary screen, cell lysate, split luciferase complementation, luminescence; Perilipin-5 (Homo sapiens) + 1-acylglycerol-3-phosphate O-acyltransferase ABHD5 (Homo …; Split G. princeps luciferase complementation, 4 h; inhibition, % at 4 µM; 360,000 compounds, 0.78% hits; AID 602281, 2012;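 active = inhibition above the mean inhibition across every tested compound plus 3 SD, cut at about 22% in these data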
Target sequence (Q00G26 whole entry, looked up): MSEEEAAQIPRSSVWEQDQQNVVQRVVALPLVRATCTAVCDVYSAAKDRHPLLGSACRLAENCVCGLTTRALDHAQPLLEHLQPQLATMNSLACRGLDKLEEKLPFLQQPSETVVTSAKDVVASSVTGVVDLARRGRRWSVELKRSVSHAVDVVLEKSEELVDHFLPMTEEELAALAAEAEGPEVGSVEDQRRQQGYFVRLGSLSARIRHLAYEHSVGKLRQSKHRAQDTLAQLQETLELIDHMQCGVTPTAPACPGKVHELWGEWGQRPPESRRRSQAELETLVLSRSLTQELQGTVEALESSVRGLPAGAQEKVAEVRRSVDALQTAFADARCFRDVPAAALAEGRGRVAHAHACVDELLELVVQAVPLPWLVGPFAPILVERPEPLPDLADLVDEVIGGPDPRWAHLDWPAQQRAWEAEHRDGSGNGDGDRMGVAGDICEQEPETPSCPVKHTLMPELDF
Target sequence (Q8WTS1 whole entry, looked up): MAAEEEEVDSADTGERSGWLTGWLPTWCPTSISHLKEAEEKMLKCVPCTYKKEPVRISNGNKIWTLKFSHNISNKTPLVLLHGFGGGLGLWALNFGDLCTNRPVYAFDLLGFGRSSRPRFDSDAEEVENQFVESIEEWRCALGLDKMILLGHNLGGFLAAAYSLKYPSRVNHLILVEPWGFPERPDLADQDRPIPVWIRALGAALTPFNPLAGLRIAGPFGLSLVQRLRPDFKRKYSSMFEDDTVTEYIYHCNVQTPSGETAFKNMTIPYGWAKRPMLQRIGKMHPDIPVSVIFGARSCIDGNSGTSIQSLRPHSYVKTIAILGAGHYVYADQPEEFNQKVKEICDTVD
KKLEB tox – cytotoxicity in KKLEB CF airway cells, primary screen, cytotoxicity control for CF NF-kB inhibitor project, cell-based, uHTS, fluorescence assay plates; KKLEB CF airway cells viability, ATPlite luminescence, overnight; stronger effect = lower value; cells stimulated with P. aeruginosa culture filtrate; 360,000 compounds, 0.36% hits; activity change (cytotoxicity), % at 5 µM; AID 602141, 2011;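 active = corrected activity change at or below -50% at 5 µM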
HIF-2a inh – HIF-2a reporter inhibitors, primary screen, luminescence, 786-0 RCC cells; 786-0 RCC cells HIF-2a reporter, luciferase luminescence, overnight; inhibition, % at 18.8 µM; 360,000 compounds, 0.72% hits; AID 624352, 2012;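 active = inhibition of the luminescence signal of 40% or more relative to plate controls, in a single-dose primary screen at 18.75 µM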
CF NFkB inh – inhibitors of PAF-induced NF-kB signaling, primary screen, cell-based, GFP fluorescence, uHTS | KKLEB NF-kB-GFP reporter, GFP fluorescence overnight | inhibition, % at 5 µM | 360,000 compounds, 0.86% hits | AID 588850, 2011;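 active = at least 50% inhibition at 5 µM, scaled per plate between neutral and stimulator controls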;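 also: PAF is a Pseudomonas aeruginosa culture filtrate used as stimulus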
Peg3 promoter – Peg3 promoter-driven luciferase inhibitors, primary screen, cell-based, HeLa, luciferase luminescence; HeLa PEG-Prom luciferase reporter, overnight; 360,000 compounds, 1.7% hits; inhibition, % at 20 µM;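 active = inhibition of at least 50% at 20 µM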
ABHD5-PLIN5 conf – ABHD5-PLIN5 interaction inhibitors, confirmation, biochemical, luminescence; shares compounds with ABHD5 PLIN5 PPI; inhibition, % at 4 µM; 2,200 compounds, 67% hits; AID 651612, 2012; in the data active = inhibition above about 23%
HNF4 split-luc – HNF4 dimerization inhibitors, counter-screen for ABHD5-PLIN5 interaction inhibitor project, biochemical, split-luciferase complementation, luminescence; inhibition, % at 4 µM; 2,200 compounds, 77% hits; shares compounds with ABHD5 PLIN5 PPI;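 active = mean inhibition across replicate wells exceeding the computed hit threshold, cut at about 13% in these data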;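 also: light from luciferase halves that rejoin when HNF4 fusion proteins dimerize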
Large screens that a line does not name were inactive (follow-up assays come after a bar, where shown).

O=C(CCN1CCCC1Cc1ccccc1)c1ccc2c(c1)OCCO2 (stereo not drawn)	ABHD5 PLIN5 PPI 28 | ABHD5-PLIN5 conf 25 | HNF4 split-luc 87
CC(=O)Oc1ccc(N2C(=O)C3C4C=CC(CO)(O4)C3C2=O)cc1 (stereo not drawn)	ABHD5 PLIN5 PPI 26 | ABHD5-PLIN5 conf inactive | HNF4 split-luc 67
CC(=O)Nc1ccc(C(=O)/C=C/c2ccco2)cc1	ABHD5 PLIN5 PPI 29 | ABHD5-PLIN5 conf 52 | HNF4 split-luc 57
N#Cc1cc2ccncc2c2ccccc12	none (no result: Mdm2 MdmX PPI)
Cn1c(SCC(=O)NCCc2ccccc2)nc2c([nH]c3ccccc32)c1=O	none
COc1cc(C=C2CCCC(=Cc3ccc(OCC4CO4)c(OC)c3)C2=O)ccc1OCC1CO1 (stereo not drawn)	ABHD5 PLIN5 PPI 24, CF NFkB inh 86, Peg3 promoter 93 (no result: Mdm2 MdmX PPI) | ABHD5-PLIN5 conf 37 | HNF4 split-luc 21
O=C1C=CC(O)C2(CO)OC12 (stereo not drawn)	ABHD5 PLIN5 PPI 67 (no result: Mdm2 MdmX PPI) | ABHD5-PLIN5 conf 91 | HNF4 split-luc 91
NCCCCCc1cn(CC(=O)NCCCCCCCCCCC(=O)N2CCNCC2)nn1	ABHD5 PLIN5 PPI 93 | ABHD5-PLIN5 conf inactive | HNF4 split-luc inactive
CC1(C(=O)NS(=O)(=O)c2cccc(Cl)c2)CCN1C(=O)CC1CC1 (stereo not drawn)	none (no result: Mdm2 MdmX PPI)
COc1ccccc1CNC(=O)Nc1nc(C(N)C(C)C)cs1 (stereo not drawn)	none (no result: Mdm2 MdmX PPI)
CC(C)NC(C(=O)Nc1cc(Cl)cc(Cl)c1)c1ccccc1 (stereo not drawn)	ABHD5 PLIN5 PPI 54 | ABHD5-PLIN5 conf inactive | HNF4 split-luc inactive
COc1ccc(CCN(C)c2ccc(S(=O)(=O)N3CCCC3)cn2)cc1OC	none
Cn1c(=O)[nH]c(=O)c2c1nc(SCC(O)CO)n2Cc1ccccc1Cl (stereo not drawn)	ABHD5 PLIN5 PPI 38.7 | ABHD5-PLIN5 conf inactive | HNF4 split-luc inactive
COc1ccc(/C=C2/CSC/C(=C/c3ccc(OC)c(OC)c3)C2=O)cc1OC	ABHD5 PLIN5 PPI 55, KKLEB tox -92, HIF-2a inh 92, CF NFkB inh 93, Peg3 promoter 100 (no result: Mdm2 MdmX PPI) | ABHD5-PLIN5 conf 81 | HNF4 split-luc 68
COc1ccc(C(=O)Cn2nc(CNc3ccc(Br)cc3)[n+]3c2CCCCC3)cc1	ABHD5 PLIN5 PPI 37 | ABHD5-PLIN5 conf 23 | HNF4 split-luc 14
CC(=O)OCC(=O)[C@@]1(O)CC[C@H]2[C@@H]3CCC4=CC(=O)CC[C@]4(C)[C@H]3C(=O)C[C@@]21C	none
CN(C)CCNc1nc(-c2ccco2)c2c(c1C#N)CC(C)(C)OC2	none
N#C/C(=C/c1ccc(N2CCCCCC2)o1)c1ccc(Cl)cc1	ABHD5 PLIN5 PPI 77.5, HIF-2a inh 45.1, CF NFkB inh 70.6, Peg3 promoter 97.4 | ABHD5-PLIN5 conf 81.9 | HNF4 split-luc 111.1
Cc1ccc(C(=O)NC2CC3CCCC(C2)N3C(=S)NCc2ccco2)cc1 (stereo not drawn)	none
CCN(CC)CCCOC(=O)C1(c2ccccc2)CCCC1	none
N#C/C(=C\c1cccc([N+](=O)[O-])c1)C(=O)NCc1cccnc1	none
Cc1ccccc1CSc1nnc(-c2cnccn2)n1C	none
O=[N+]([O-])c1ccccc1/C=C/CN1CCN(Cc2ccc3c(c2)OCO3)CC1	none
O=C1CCCCCCCCCC/C(=N\O)CCCO1	ABHD5 PLIN5 PPI 92 | ABHD5-PLIN5 conf inactive | HNF4 split-luc inactive
O=C(Nc1ccc2c(c1)oc1ccccc12)c1ccc2c(c1)OCO2	none
CCC(C)c1ccccc1NC(=O)COC(=O)C1=NN(c2ccccc2)C(=O)CC1 (stereo not drawn)	none
C=CCN(C(=O)c1csnn1)C(C(=O)NC1CCCC1)c1ccccc1 (stereo not drawn)	none
